Test results published in PubChem BioAssay (Tox21).
Where “and” joins values, the source holds several entries; their conditions need not be identical. Equal values may be shown once. Records with an inconclusive call do not appear. Some compounds were tested as several samples or in several runs, with calls that do not always agree. Calls of active or inactive are those of the source. Unless noted, the call rests on the fitted dose curve; in most records, active means well fitted curve in the direction sought with a large enough effect in the repeat runs; inconclusive means weak or mixed curves; inactive means no such curve, though single readings can be large; an effect the other way counts as inactive or inconclusive.

Assays:
[1] = qHTS assay to identify small molecule antagonists of the retinoid acid receptor (RAR) signaling pathway - cell viability counter screen (AID 1159551); further: nearly all actives have a fitted effect of over 35% in size; further: potency means the concentration at half of the fitted maximal effect
Summary of the method: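 Retinol-stimulated (1 uM final) C3RL4 cells, compound 6 h, 37 C; readout CellTiter-Glo luminescence (ATP) after 30 min RT incubation.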

[2] = qHTS assay to identify small molecule antagonists of the retinoic acid receptor (RAR) signaling pathway (AID 1159552; further: nearly all actives have a fitted effect of over 50% in size; further: potency means the concentration at half of the fitted maximal effect)
Summary of the method: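 Using a RARE-driven luciferase construct in C3RL4 cells, retinol at 1 uM final provided the agonist stimulus while compounds were co-applied. After 6 hours at 37 C, luminescence was recorded to flag inhibitors of retinol signaling.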

[3] = qHTS assay to identify small molecule antagonists of the estrogen related receptor (ERR) signaling pathway from Tox21 library - cell viability counter screen (AID 1224834); further: nearly all actives have a fitted effect of over 30% in size; further: potency means the concentration at half of the fitted maximal effect
Summary of the method: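 After 17.5 h of compound exposure at 37 C, ERR cells are incubated with CellTiter-Fluor for 30 min and fluorescence intensity serves as the viability measure.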

[4] = biological target: Luciferin 4-monooxygenase (Photinus pyralis) (UniProt P08659); experiment: qHTS assay to identify small molecule inhibitors of firefly luciferase (AID 1224835); further: nearly all actives have a fitted effect of over 25% in size; further: potency means the concentration at half of the fitted maximal effect
Summary of the method: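 Biochemical qHTS: compounds run as interplate titrations against purified firefly enzyme, with D-luciferin and ATP each at its KM concentration. Light output recorded by CCD imaging.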

[5] = qHTS assay to identify small molecule agonists of the constitutive androstane receptor (CAR) signaling pathway - cell viability counter screen (AID 1224836); further: nearly all actives have a fitted effect of over 45% in size; further: potency means the concentration at half of the fitted maximal effect
Summary of the method: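 Multiplexed viability check: HepG2-CYP2B6-hCAR cells, 15-point compound dosing, 0.75 uM PK11195 final, 23 h at 37 C, CellTiter-Fluor fluorescence.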

[6] = qHTS assay to identify small molecule antagonists of the constitutive androstane receptor (CAR) signaling pathway - cell viability counter screen (AID 1224837); further: nearly all actives have a fitted effect of over 45% in size; further: potency means the concentration at half of the fitted maximal effect
Summary of the method: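 Counter screen run in HepG2-CYP2B6-hCAR cells: 4 hr settle, compound titration (15 concentrations) with 50 nM CITCO, 23 hr at 37 C/5% CO2, CellTiter-Fluor fluorescence.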

[7] = biological target: Nuclear receptor subfamily 1 group I member 3 (Homo sapiens) (UniProt Q14994); experiment: qHTS assay to identify small molecule antagonists of the constitutive androstane receptor (CAR) signaling pathway (AID 1224838);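 further: HepG2 cells stably expressing hCAR with CYP2B6 luciferase reporter stimulated by CITCO; nearly all actives have a fitted effect of over 40% in size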; further: potency means the concentration at half of the fitted maximal effect
Summary of the method: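 Cell line: HepG2 double-stable for hCAR and CYP2B6-2.2kb reporter. Agonist: CITCO, 50 nM final. Compounds: 15 concentrations, 24 h, 37 C. Detection: ONE-Glo luminescence.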

[8] = biological target: Nuclear receptor subfamily 1 group I member 3 (Homo sapiens) (UniProt Q14994); experiment: qHTS assay to identify small molecule agonists of the constitutive androstane receptor (CAR) signaling pathway (AID 1224839); further: nearly all actives have a fitted effect of over 15% in size; further: potency means the concentration at half of the fitted maximal effect
Summary of the method: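 Using human hepatoma HepG2 cells engineered with hCAR and a CYP2B6-2.2kb reporter, 15-concentration compound series were incubated 24 h alongside PK11195 at 0.75 uM final, with luminescence quantified afterwards.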

[9] = biological target: Thyrotropin receptor (Homo sapiens) (UniProt P16473); experiment: qHTS assay to identify small molecule agonists of the thyroid stimulating hormone receptor (TSHR) signaling pathway (AID 1224843; calls by dose curve; further: nearly all actives have a fitted effect of over 45% in size; further: potency means the concentration at half of the fitted maximal effect)
Summary of the method: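 Steps: seed 800 TSHR-HEK293 cells per well; add test compound and hold 30 min at ambient temperature; dispense cAMP-d2 then anti-cAMP cryptate; incubate 1 h at ambient; measure fluorescence intensity.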

[10] = qHTS assay to identify small molecule agonists of the retinoic acid receptor (RAR) signaling pathway (AID 1159553)
Summary of the method: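 Reporter readout comes from luciferase under RARE control in C3RL4 cells; compound exposure lasts 6 hr at 37 C in 5% CO2, and luminescence is recorded following a 30 min room-temperature incubation with reagent.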

[11] = qHTS assay to identify small molecule antagonists of the estrogen related receptor signaling pathway with the pleiotropic PPARgamma coactivator (PGC) from Tox21 10K library - cell viability counter screen (AID 1224840; active means well fitted cell-killing curve with a large enough effect in the repeat runs, not every such curve was filed as active; further: nearly all actives have a fitted effect of over 40% in size; further: potency means the concentration at half of the fitted maximal effect)
Summary of the method: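 Following seeding of 2,000 PGC/ERR cells/well and 6 hours' incubation, test compounds were delivered in DMSO. The plates then sat 17.5 hours at 37 C before a fluorogenic live-cell protease reagent (CellTiter-Fluor) was read after 30 min.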

[12] = qHTS assay to identify small molecule antagonists of the estrogen related receptor signaling pathway with the pleiotropic PPARgamma coactivator (PGC) from Tox21 10K library (AID 1224841; call rule not given here; further: actives are mostly falling curves and most rising ones were filed inactive; nearly all actives have a fitted effect of over 50% in size; further: potency means the concentration at half of the fitted maximal effect)
Summary of the method: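 qHTS antagonist format: PGC/ERR cells, 2k/well, compound in DMSO by pin transfer after 6 h attachment, 18 h treatment at 37 C, One-Glo luminescence read at 30 min.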

[13] = qHTS assay to identify small molecule agonists of the estrogen related receptor signaling pathway with the pleiotropic PPARgamma coactivator (PGC) from Tox21 10K library (AID 1224842); further: nearly all actives have a fitted effect of over 15% in size
Summary of the method: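 PGC/ERR reporter cell line, 2,000 cells per well, incubated 6 h at 37 C before 23 nL compound in DMSO was added. After 18 h at 37 C, One-Glo luminescence read following 30 min at room temperature.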

[14] = qHTS assay to identify small molecule antagonists of the estrogen related receptor (ERR) signaling pathway - cell viability counter screen (AID 1224818); further: series mostly up to about 46 µM
Summary of the method: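 After a 6 h pre-incubation, ERR cells were dosed by pin tool with compounds, positive/negative controls or DMSO alone. Following 17.5 h at 37 C and 30 min with CellTiter-Fluor, fluorescence was recorded.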

[15] = qHTS assay to identify small molecule antagonists of the estrogen related receptor signaling pathway with the pleiotropic PPARgamma coactivator (PGC) cell viability counter screen (AID 1224822; further: series mostly up to about 46 µM)
Summary of the method: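 PGC/ERR cells were plated at 2,000 per well and allowed 6 h to settle before compound addition. Following 17.5 h at 37 C, CellTiter-Fluor reagent was added and fluorescence was read 30 min later.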

Measured: Potency

Sequence of Luciferin 4-monooxygenase (Photinus pyralis) (P08659 whole entry, looked up): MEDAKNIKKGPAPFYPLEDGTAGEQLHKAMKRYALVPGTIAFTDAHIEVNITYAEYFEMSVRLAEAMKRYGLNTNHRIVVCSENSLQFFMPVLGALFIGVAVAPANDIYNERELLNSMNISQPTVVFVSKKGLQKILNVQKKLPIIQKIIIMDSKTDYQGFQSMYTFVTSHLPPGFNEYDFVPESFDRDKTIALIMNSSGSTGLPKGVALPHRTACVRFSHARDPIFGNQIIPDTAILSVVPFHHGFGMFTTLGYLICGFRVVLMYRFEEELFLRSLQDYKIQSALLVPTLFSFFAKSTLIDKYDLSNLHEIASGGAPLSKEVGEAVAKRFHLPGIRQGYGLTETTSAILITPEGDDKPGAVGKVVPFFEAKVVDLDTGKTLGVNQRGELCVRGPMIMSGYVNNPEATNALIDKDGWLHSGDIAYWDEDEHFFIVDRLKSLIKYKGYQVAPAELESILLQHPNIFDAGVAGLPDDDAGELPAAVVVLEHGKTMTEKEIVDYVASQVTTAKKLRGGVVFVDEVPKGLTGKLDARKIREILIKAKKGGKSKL
Sequence of Thyrotropin receptor (Homo sapiens) (P16473 whole entry, looked up): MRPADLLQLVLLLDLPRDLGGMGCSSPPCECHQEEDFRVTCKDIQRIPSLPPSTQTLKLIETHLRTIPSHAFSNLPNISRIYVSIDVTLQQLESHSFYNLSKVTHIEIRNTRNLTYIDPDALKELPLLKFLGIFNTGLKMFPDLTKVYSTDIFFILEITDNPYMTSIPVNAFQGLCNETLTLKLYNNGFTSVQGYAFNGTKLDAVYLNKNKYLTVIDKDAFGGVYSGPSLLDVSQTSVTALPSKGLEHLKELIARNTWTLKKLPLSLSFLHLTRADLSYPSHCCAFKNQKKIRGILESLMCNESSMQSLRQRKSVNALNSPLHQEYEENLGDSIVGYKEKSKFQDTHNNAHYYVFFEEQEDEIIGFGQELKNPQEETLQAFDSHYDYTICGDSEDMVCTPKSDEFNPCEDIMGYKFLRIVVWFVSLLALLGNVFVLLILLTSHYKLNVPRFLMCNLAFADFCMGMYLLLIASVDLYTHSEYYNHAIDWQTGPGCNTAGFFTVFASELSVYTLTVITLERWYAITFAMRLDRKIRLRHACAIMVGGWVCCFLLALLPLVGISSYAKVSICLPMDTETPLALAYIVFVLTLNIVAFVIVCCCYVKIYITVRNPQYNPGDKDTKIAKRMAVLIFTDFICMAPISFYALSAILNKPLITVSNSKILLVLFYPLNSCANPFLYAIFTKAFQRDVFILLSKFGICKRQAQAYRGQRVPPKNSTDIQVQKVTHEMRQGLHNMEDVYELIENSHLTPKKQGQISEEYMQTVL
Sequence of Nuclear receptor subfamily 1 group I member 3 (Homo sapiens) (Q14994 whole entry, looked up): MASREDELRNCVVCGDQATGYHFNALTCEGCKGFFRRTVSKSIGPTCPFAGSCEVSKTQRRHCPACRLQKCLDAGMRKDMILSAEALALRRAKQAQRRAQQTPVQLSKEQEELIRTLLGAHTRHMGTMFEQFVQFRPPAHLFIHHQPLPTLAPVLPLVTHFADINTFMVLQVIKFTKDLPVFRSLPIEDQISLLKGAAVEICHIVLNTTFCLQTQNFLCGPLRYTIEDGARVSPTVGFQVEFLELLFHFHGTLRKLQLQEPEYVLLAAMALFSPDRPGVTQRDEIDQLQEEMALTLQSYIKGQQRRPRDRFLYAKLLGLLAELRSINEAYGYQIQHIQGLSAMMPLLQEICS

CCc1ccccc1N
not listed: [10] | [11] | [12] | [13] | [14] | [15]
inactive: all other assays above

OC[P+](CO)(CO)CO
not listed: [1] | [8] | [12] | [13] | [14] | [15]
inactive: all other assays above

Clc1ccc(Cl)c(Cl)c1
2.98 µM (active) and inactive: [9]
not listed: [4] | [8] | [14] | [15]
inactive: all other assays above

O=[N+]([O-])/C=C/c1ccccc1
inactive: [8] | [12] | [9]
active: [3] 19.6 µM | [5] 27.8 µM and 24.3 µM | [6] 30.6 µM | [7] 24.7 µM and 24.3 µM

C[N+](C)(C)CCOC(=O)C(O)(c1ccccc1)c1ccccc1
inactive: [1] | [10] | [3] | [4] | [5] | [6] | [11]

c1ccc2c(c1)-c1cccc3cccc-2c13
active: [8] 34.7 µM and 30.6 µM
not listed: [4] | [12] | [13] | [14] | [15]
inactive: all other assays above

CC(C)(C)N(NC(=O)c1ccc(Cl)cc1)C(=O)c1ccccc1
active: [3] 12.1 µM | [6] 8.58 µM
not listed: [5] | [9] | [14] | [15]
inactive: all other assays above

C#C[C@]1(O)CC[C@H]2[C@@H]3CCC4=CC(=O)CCC4=C3C=C[C@@]21CC
inactive: [1] | [4] | [5] | [6] | [7] | [11]
active: [2] 9.44 µM | [3] 21.1 µM

O=C(O)C(F)(F)C(F)(F)C(F)(F)C(F)(F)C(F)(F)C(F)(F)C(F)(F)C(F)(F)F
inactive: [1] | [10] | [3] | [5] | [6] | [11] | [9]

CN(C)N
inactive: [1] | [2] | [10] | [3] | [4] | [5] | [6] | [9]

C=CCOC(=O)C(C)(C)OC(=O)c1cc(-n2c(=O)cc(C(F)(F)F)n(C)c2=O)ccc1Cl
inactive: [4] | [5] | [6] | [7] | [13]

COC1CC(=C(c2cccs2)c2cccs2)C[N+](C)(C)C1 (configuration not stated)
not listed: [2] | [11] | [12] | [13] | [14] | [15]
inactive: all other assays above

C=CCN1C[C@H](C)N([C@H](c2ccc(C(=O)N(CC)CC)cc2)c2cccc(OC)c2)C[C@H]1C
not listed: [5] | [6] | [12] | [14] | [15]
inactive: all other assays above

COc1ccccc1N1CCNCC1
inactive: [14] | [15] | [3] | [4] | [5] | [6] | [11] | [9]

CN(C)C(=O)Nc1cccc(OC(=O)NC(C)(C)C)c1
not listed: [7] | [8] | [11] | [14] | [15]
inactive: all other assays above

CCCC[P+](CC)(CCCC)CCCC (tested in a mixture with another compound)
inactive: [3] | [4] | [5] | [6] | [11] | [9]

Clc1ccc2ccccc2c1
not listed: [1] | [8] | [12] | [13] | [14] | [15]
inactive: all other assays above

OCC1CO1 (configuration not stated)
inactive: [3] | [4] | [5] | [6] | [11]

CCCCNC(=O)OCC#CI
inactive: [4] | [8]
active: [1] 68.2 µM | [2] 43.1 µM and 54.5 µM | [3] 54.2 µM and 68.6 µM | [5] 30.6 µM | [7] 54.2 µM and 24.3 µM | [11] 68.2 µM and 61.1 µM | [9] 8.59 µM and 4.33 µM

CCCCCCCCP(=O)(O)O
not listed: [7] | [8] | [12] | [13] | [14] | [15]
inactive: all other assays above

CC(CC(C(N)=O)(c1ccccc1)c1ccccc1)N(C)C (configuration not stated)
inactive: [3] | [4] | [5] | [6] | [9]

CCC(C)(C)O
not listed: [2] | [10] | [12] | [13] | [14] | [15]
inactive: all other assays above

O=C(O)c1cc(Cl)ccc1Cl
inactive: [1] | [2] | [10] | [3] | [4] | [5] | [6] | [11]

O=C(Cc1ccccc1)OCCc1ccccc1
inactive: [1] | [2] | [3] | [5] | [6] | [11] | [12]
active: [4] 35.6 µM

CC(C)(C)c1ccc(CCOc2ncnc3ccccc23)cc1
not listed: [8] | [12] | [13] | [14] | [15]
inactive: all other assays above

CCC(=O)O[C@@H]1C=C2CCC3C(CCC4(C)C3CC[C@@H]4OC(=O)CC)C2CC1 (some centres not stated)
inactive: [1] | [3] | [4] | [5] | [6] | [11] | [9]

O=C1NC(=O)C(=O)C(=O)N1
inactive: [1] | [10] | [3] | [4] | [5] | [6] | [11] | [9]

CCOP(=S)(S)OCC
active: [4] 33.4 µM
not listed: [10] | [14] | [15]
inactive: all other assays above

CCCCOC(=O)CCC(=O)OCCCC
not listed: [1] | [8] | [13] | [14] | [15]
inactive: all other assays above

CCCC[N+](CCCC)(CCCC)CCCC
inactive: [1] | [10] | [3] | [4] | [5] | [6] | [11]

CC(C)CCON=O
not listed: [8] | [12] | [13] | [14] | [15]
inactive: all other assays above

CCOc1cccc(C2(N3CCN(c4ccccc4)CC3)CCC(C)CC2)c1 (configuration not stated)
not listed: [8] | [11] | [12] | [13] | [14] | [15]
inactive: all other assays above

COc1cc(C[C@@H](C)N)c(OC)cc1Br
active: [12] 31.5 µM
inactive: [1] | [2] | [10] | [3] | [4] | [5] | [6] | [13]

CN(C1CCCCC1)C1CCCCC1
not listed: [10] | [12] | [13] | [14] | [15]
inactive: all other assays above

CC(Cc1ccccc1)NCc1ccccc1Cl (configuration not stated)
active: [8] 26.6 µM
inactive: [1] | [3] | [4] | [5] | [6] | [7] | [11] | [9]

OCCSSCCO
inactive: [1] | [3] | [4] | [5] | [6] | [7] | [8] | [11]

C[Si](Cn1cncn1)(c1ccc(F)cc1)c1ccc(F)cc1
active: [3] 63.1 µM and 48.6 µM | [12] 39.8 µM and 48.6 µM
inactive: [4] | [6] | [13] | [9]

Cc1ccccc1
not listed: [1] | [12] | [13] | [14] | [15]
inactive: all other assays above
